Measured values: PubChem BioAssay (NCI)
Compounds without any hit were thinned out: in the full panel of roughly 83,000, 20% have a hit.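 How to read the values: 0–100, growth inhibition (40 = 60% inhibited); 0, no net growth; -100 to 0, cell death (-40 = 40% of starting cells died; -100 = all dead).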 Unmarked numbers belong to inactive results. The source made the active and inactive calls. Rule for the calls: active = growth percent below 10; inactive = the rest.

tested on: NCI-H460 lung; experiment: NCI-60 one-dose screen, 48 h (100 = growth as untreated, 0 = no growth, -100 = all killed); conditions: 10 µM unless noted

Row | Structure (SMILES) | growth
1 | CCC1S/C(=N\N=C(/C)c2ccco2)N(c2ccccc2)C1=O (stereo not drawn) | 93.8%
2 | C#C[C@H](O)/C=C/CCCCCCC#C[C@H](O)CC[C@@H](O)C#CCCCCCC/C=C/[C@@H](O)C#C | 97.4%
3 | O=[N+]([O-])c1cccc2cc(S(=O)(=O)O)ccc12 | 110%
4 | Nc1ccc(S(=O)(=O)Nc2cc(I)cc(I)c2)cc1 | 109%
5 | O=C(Nc1ccc(-n2cc(-c3ccncc3)c(-c3ccc(O)c(Cl)c3)n2)cc1)Nc1cc(C(F)(F)F)cc(C(F)(F)F)c1 | 49.3%
6 | O[C@@H]1CCO[C@H](c2ccc3ccccc3c2)C1 | 107%
7 | COc1cc(Cn2cc3c(c2)-c2onc(CO)c2CC3)cc(OC)c1OC | 93.6%
8 | CN(C)CCS(=O)(=O)Nc1cc(-c2ccc3ncnc(Nc4ccc(F)c(Cl)c4)c3c2)cnc1Cl | 7.68% (active)
9 | CCN(CC)c1ccc(C2CC(c3cc(OC)c(OC)c(OC)c3)=NN2)cc1 (stereo not drawn) | 2.68% (active)
10 | CCn1cc(C(=O)O)c(=O)c2cc(F)c(N3CCN(CC(=O)Nc4ccc(C(C)=O)cc4)CC3)cc21 | 107%
11 | CCOc1ccc(-n2c(-c3cc(OC)c(OC)c(OC)c3)nnc2-c2ccc(OC)cc2N)cc1 | 42.3%
12 | COc1ccc(/C(=C/c2cc(OC)c(OC)c(OC)c2)[N+](=O)[O-])cc1 | 13%
13 | O=C(Nc1cccc([N+](=O)[O-])c1)Nc1cccc([N+](=O)[O-])c1 | 35.2%
14 | COc1ccc(-c2nn(-c3ccc(NC(=O)Nc4cc(C(F)(F)F)cc(C(F)(F)F)c4)cc3)cc2-c2ccncc2)cc1Cl | -2.26% (active)
15 | O=c1c2ccccc2sc2c(NCCCNCCO)nc3ccccc3c12 | -33.5% (active)
16 | O=C(NNC(=O)c1ccc([N+](=O)[O-])cc1)c1ccc([N+](=O)[O-])cc1 | 105%
17 | CCN(CC)C(=O)C1CCN(C(=O)c2ccccc2)CC1 | 104%
18 | O=S(=O)(O)c1ccc(F)cc1 | 111%
19 | Cc1cc(SCc2ccc(Cl)cc2Cl)nc(SCc2ccc(Cl)cc2Cl)n1 | 104%
20 | CCOC(=O)c1noc2c1CCc1cn(Cc3cc(OC)cc(OC)c3)cc1-2 | 109%

Row | Structure (SMILES) | growth
21 | CC(C)(C)C(=O)Nc1nc2c(s1)CCc1ccn(S(=O)(=O)c3ccccc3)c1-2 | 96.2%
22 | CCCCCCCCCCCCCCCCNc1ccccc1 | 105%
23 | Cc1nc(N)nc(SCc2ccccc2)c1Br | 104%
24 | O=S(c1ccccc1)c1ccc2nnnn2n1 (stereo not drawn) | 103%
25 | O=C1COc2ccccc2C(=O)N1CCCCN1CCCCC1 | 104%
26 | O=C(COc1ccc(Cl)cc1Cl)N1N=C(c2ccc(Cl)cc2Cl)CC1(O)c1cc(F)c(Cl)cc1Cl (stereo not drawn) | 107%
27 | CC(CCC(=O)O)[C@H]1CCC2C3C(=O)C[C@@H]4CC(=O)CC[C@]4(C)C3CC(=O)[C@@]21C (stereo partly drawn) | 107%
28 | COc1ccc(-c2nn(-c3ccc(NC(=O)Nc4ccc(Cl)c(C(F)(F)F)c4)cc3)cc2-c2ccncc2)cc1Cl | -28.2% (active)
29 | O=C1COc2ccccc2C(=O)N1CCCCNc1ccccc1 | 98.7%
30 | O=C1CCC(c2c(O)cc(O)c3c(=O)c(O)c(-c4ccc(O)c(O)c4)oc23)N1 (stereo not drawn) | 105%
31 | CCCCCCCCCCCCCCCC(=O)NS(=O)(=O)OC[C@H]1O[C@@H](n2cnc3c(N)ncnc32)[C@H](O)[C@@H]1O | -10.1% (active)
32 | CN(CCNCc1ccccn1)CCNCc1ccccn1 | -7.2% (active)
33 | CCN(CC)CCNCC(O)Cc1ccc(OC)cc1 (stereo not drawn) | 107%
34 | CN1CCN(Cn2nc(-c3cc(Cl)cc(Cl)c3Cl)n(/N=C/c3ccc(Cl)cc3)c2=S)CC1 | 106%
35 | Cn1cnc([N+](=O)[O-])c1N1c2ccncc2Sc2ccncc21 | 106%
36 | O=C(O)c1cccc2oc(-c3ccccc3O)nc12 | 25.2%
37 | Nn1c(CN2CCN(c3cc4c(cc3F)c(=O)c(C(=O)O)cn4C3CC3)CC2)n[nH]c1=S | 109%
38 | Cc1ccc2nc(-c3ccc(-n4on4-c4ccc(/C=C/c5ccc(-n6on6-c6ccc(-c7nc8ccc(C)cc8s7)cc6)cc5S(=O)(=O)O)c(S(=O)(=O)O)c4)cc3)sc2c1 | 114%
39 | CC(C)(C)NCC(O)COc1c(Br)c(Br)c(Br)c2c1OC(C)(C)C2 (stereo not drawn) | -63.7% (active)

tested on: HOP-92 NSCLC; experiment: as above; conditions: 10 µM unless noted

Row | Structure (SMILES) | growth
40 | CCC1S/C(=N\N=C(/C)c2ccco2)N(c2ccccc2)C1=O (stereo not drawn) | 40.6%
41 | C#C[C@H](O)/C=C/CCCCCCC#C[C@H](O)CC[C@@H](O)C#CCCCCCC/C=C/[C@@H](O)C#C | 11.9%
42 | O=[N+]([O-])c1cccc2cc(S(=O)(=O)O)ccc12 | 85%
43 | Nc1ccc(S(=O)(=O)Nc2cc(I)cc(I)c2)cc1 | 79.2%
44 | O=C(Nc1ccc(-n2cc(-c3ccncc3)c(-c3ccc(O)c(Cl)c3)n2)cc1)Nc1cc(C(F)(F)F)cc(C(F)(F)F)c1 | 2.56% (active)
45 | O[C@@H]1CCO[C@H](c2ccc3ccccc3c2)C1 | 93.1%
46 | COc1cc(Cn2cc3c(c2)-c2onc(CO)c2CC3)cc(OC)c1OC | 67%
47 | CN(C)CCS(=O)(=O)Nc1cc(-c2ccc3ncnc(Nc4ccc(F)c(Cl)c4)c3c2)cnc1Cl | -21.4% (active)
48 | CCN(CC)c1ccc(C2CC(c3cc(OC)c(OC)c(OC)c3)=NN2)cc1 (stereo not drawn) | -13.6% (active)
49 | CCn1cc(C(=O)O)c(=O)c2cc(F)c(N3CCN(CC(=O)Nc4ccc(C(C)=O)cc4)CC3)cc21 | 92.8%
50 | CCOc1ccc(-n2c(-c3cc(OC)c(OC)c(OC)c3)nnc2-c2ccc(OC)cc2N)cc1 | 73.1%
51 | COc1ccc(/C(=C/c2cc(OC)c(OC)c(OC)c2)[N+](=O)[O-])cc1 | -24.6% (active)
52 | O=C(Nc1cccc([N+](=O)[O-])c1)Nc1cccc([N+](=O)[O-])c1 | 2.97% (active)
53 | COc1ccc(-c2nn(-c3ccc(NC(=O)Nc4cc(C(F)(F)F)cc(C(F)(F)F)c4)cc3)cc2-c2ccncc2)cc1Cl | -21.6% (active)
54 | O=c1c2ccccc2sc2c(NCCCNCCO)nc3ccccc3c12 | -1.63% (active)
55 | O=C(NNC(=O)c1ccc([N+](=O)[O-])cc1)c1ccc([N+](=O)[O-])cc1 | 106%
56 | CCN(CC)C(=O)C1CCN(C(=O)c2ccccc2)CC1 | 98.8%
57 | O=S(=O)(O)c1ccc(F)cc1 | 116%
58 | Cc1cc(SCc2ccc(Cl)cc2Cl)nc(SCc2ccc(Cl)cc2Cl)n1 | 112%
59 | CCOC(=O)c1noc2c1CCc1cn(Cc3cc(OC)cc(OC)c3)cc1-2 | 104%

Row | Structure (SMILES) | growth
60 | CC(C)(C)C(=O)Nc1nc2c(s1)CCc1ccn(S(=O)(=O)c3ccccc3)c1-2 | 96.2%
61 | CCCCCCCCCCCCCCCCNc1ccccc1 | 97.7%
62 | Cc1nc(N)nc(SCc2ccccc2)c1Br | 79.4%
63 | O=S(c1ccccc1)c1ccc2nnnn2n1 (stereo not drawn) | 101%
64 | O=C1COc2ccccc2C(=O)N1CCCCN1CCCCC1 | 61.5%
65 | O=C(COc1ccc(Cl)cc1Cl)N1N=C(c2ccc(Cl)cc2Cl)CC1(O)c1cc(F)c(Cl)cc1Cl (stereo not drawn) | 84.5%
66 | CC(CCC(=O)O)[C@H]1CCC2C3C(=O)C[C@@H]4CC(=O)CC[C@]4(C)C3CC(=O)[C@@]21C (stereo partly drawn) | 96.2%
67 | COc1ccc(-c2nn(-c3ccc(NC(=O)Nc4ccc(Cl)c(C(F)(F)F)c4)cc3)cc2-c2ccncc2)cc1Cl | -22% (active)
68 | O=C1COc2ccccc2C(=O)N1CCCCNc1ccccc1 | 64.8%
69 | O=C1CCC(c2c(O)cc(O)c3c(=O)c(O)c(-c4ccc(O)c(O)c4)oc23)N1 (stereo not drawn) | 91.9%
70 | CCCCCCCCCCCCCCCC(=O)NS(=O)(=O)OC[C@H]1O[C@@H](n2cnc3c(N)ncnc32)[C@H](O)[C@@H]1O | -65.7% (active)
71 | CN(CCNCc1ccccn1)CCNCc1ccccn1 | -7.3% (active)
72 | CCN(CC)CCNCC(O)Cc1ccc(OC)cc1 (stereo not drawn) | 81.4%
73 | CN1CCN(Cn2nc(-c3cc(Cl)cc(Cl)c3Cl)n(/N=C/c3ccc(Cl)cc3)c2=S)CC1 | 43.7%
74 | Cn1cnc([N+](=O)[O-])c1N1c2ccncc2Sc2ccncc21 | 77.1%
75 | O=C(O)c1cccc2oc(-c3ccccc3O)nc12 | 48.8%
76 | Nn1c(CN2CCN(c3cc4c(cc3F)c(=O)c(C(=O)O)cn4C3CC3)CC2)n[nH]c1=S | 116%
77 | Cc1ccc2nc(-c3ccc(-n4on4-c4ccc(/C=C/c5ccc(-n6on6-c6ccc(-c7nc8ccc(C)cc8s7)cc6)cc5S(=O)(=O)O)c(S(=O)(=O)O)c4)cc3)sc2c1 | 138%
78 | CC(C)(C)NCC(O)COc1c(Br)c(Br)c(Br)c2c1OC(C)(C)C2 (stereo not drawn) | -57.7% (active)
